In the supplement of paper PMC6555819:

Key:
Assay in all cases: PBM binding z-score (relative to random genomic background probes); higher = stronger binding; sequences stand for … in GC…GCGATTGACAGCGTAGAATGAAGG
[1] = tested on: RARb homodimer (NR concentration 270 nM)
Procedure, shortened: (§1)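 Binding buffer was PBS pH 7.4 with 2% milk, 0.02% Triton X-100, 1 mM DTT, 0.2 mg/mL BSA and 0.4 mg/ml salmon testes DNA. In it, ligand-free nuclear receptor dimers were incubated 1 h on custom Agilent 4×180K protein-binding microarrays carrying double-stranded probes. Antibodies against each partner (one per run) detected binding, and z-scores were calculated against random background probes after regression normalization of scanned fluorescence.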

[2] = tested on: RARg:RXRa (NR concentration 270 nM, RXRa partner concentration 90 nM)
Procedure, shortened: as §1

[3] = tested on: RARg homodimer (NR concentration 270 nM)
Procedure, shortened: as §1

[4] = tested on: RXRa DBDmut IVT, anti-RXR (DBD mutation: RXRa K156A/R161A, NR concentration 90 nM)
Procedure, shortened: as §1

[5] = tested on: RXRa homodimer (NR concentration 180 nM)
Procedure, shortened: as §1

[6] = tested on: THRa:RXRa (NR concentration 90 nM, RXRa partner concentration 90 nM)
Procedure, shortened: as §1

[7] = tested on: THRa homodimer (NR concentration 90 nM)
Procedure, shortened: as §1

[8] = tested on: VDR:RXRa (NR concentration 270 nM, RXRa partner concentration 90 nM)
Procedure, shortened: as §1

[9] = tested on: VDR homodimer (NR concentration 270 nM)
Procedure, shortened: as §1

Sequence	PBM binding z-score [1]	PBM binding z-score [2]	PBM binding z-score [3]	PBM binding z-score [4]	PBM binding z-score [5]	PBM binding z-score [6]	PBM binding z-score [7]	PBM binding z-score [8]	PBM binding z-score [9]
TCTTTTAGATCAAAGGTTAAGAAAGCCGAAGCCT	1.42	1.81	1.01	1.32	2.81	1.33	-0.158	1.51	-0.294
ATCTCTAGGTAAAGTTCAGTGATAGATCGATAGA	2.44	2.15	2.58	1.56	1.42	1.2	0.236	1.47	2.09
CCTACGGGGCCAAAAAGGTCATTGATGCCGATAA	4.54	5.07	4.8	1.23	5.09	3.44	0.423	5.88	3.98
ATTCGGAGGACAAAGGTCAGAGCTACGCCAGTGA	4.59	5.89	5.52	0.937	5.03	3.41	0.717	3.4	1.32
GCTCGGAGGACAACGTCAGAGCTTTGTCCGTAGA	-0.35	-0.399	0.158	0.00939	-0.87	0.242	-0.468	-0.935	-0.803
TCATATAGGTAAACAGGTGAAAGGCCGTAAGTTA	1.29	0.793	0.375	1.61	1.2	0.682	0.262	0.988	0.499
TCTTGTAGATCAATAGAGGTTAAAAAAGTGCGCT	1.19	0.821	0.586	0.81	1.39	2.21	-0.13	1.94	0.48
CCTAGCAGGCCAAGGTCACTCAAGCATTTCGCTT	3.82	3.82	3.92	1.05	3.51	3.66	2.88	2.88	2.2
TAGCCTAGGTCATGCGAGCCAGTATAGTGTCGGC	2.67	3.75	3.79	0.876	3.03	2.98	1.03	1.92	0.235
TCTATTAGTTGACGGGCAACCGACGAGTCCGTTT	-0.1	0.0549	-0.0135	1.46	0.417	-0.223	-0.348	0.671	0.718
AATACAGGGTCATCGTAGGCAAGAGTACGCACAG	3.24	5.6	5.07	3.51	6.7	4.16	1.5	5.23	3.96
TCTCGAAGGACACGAAAGGTCAGAGCTCGACATC	4.81	4.59	4.73	1.37	4.17	3.39	0.878	3.06	0.702
CAAACTAGGTCAAATGTCAAAGTCGAGCCAACCA	3.4	5.2	5.17	2.58	5.14	3.36	0.944	3.1	1.05
CGAACGAGGGCATGAGTTGAGAGCAAATGCCGAT	0.724	1.46	1.56	1.8	1.02	1.25	-0.339	1.01	1.26
GATTCAGGGTCAAGGCCAGAGTACGCGTATTGAT	4.04	6.08	5.81	3.03	7.1	3.87	2	4.89	3.02
TAGCCTAGATCATGCGGGCCAGTATAGTGTCGGC	-1.16	-0.937	-0.627	-1	-0.796	-1.05	-1.46	-1.11	-1.14
CAAACTAGGTGAAGAGGTCAAAGTCCGCTTCCCG	4.7	5.44	3.96	1.73	5.48	3.86	1.42	4.67	3.38
CCTTACGGCTCACGAGGTTATAGCACGACGAGCG	0.414	0.351	0.335	0.229	0.925	1.39	0.522	0.412	0.564
CAAACTAGGTCACCGGAAGGCCAAAGTCCGCATG	3.78	5.9	5.62	1.55	3.59	3.53	1.43	3.23	0.943
AGAACGAGGGCACGCTGAGTCGATAGCAGAGTAG	1.02	1.92	2.12	1.87	1.29	1.72	-0.22	0.908	0.912
AGTCTAAGTTCAGGACGAGGTAACGTAAAGCACG	1.85	3.11	2.65	3.28	1.57	3.56	1.99	2.58	2.62
TAGCCGAGGTCATGCGGGCCAGTATAGTGTCGGC	4.39	6.21	5.83	3.81	6.86	4.36	2.99	5.82	4.62
TCGTATAGGTAAAAGGTGAAAGTCGGTGTGGTAA	2.13	2.13	0.793	1.59	3.14	1.85	0.583	1.58	0.462
AAAACGAGGGCACGCTGAGTTGATAGCAGAGTAG	1.08	2.13	2.34	2.08	1.62	1.94	0.0518	2.53	2.26

Sequence	PBM binding z-score [1]	PBM binding z-score [2]	PBM binding z-score [3]	PBM binding z-score [4]	PBM binding z-score [5]	PBM binding z-score [6]	PBM binding z-score [7]	PBM binding z-score [8]	PBM binding z-score [9]
CCTACTGGGCCAAAAAGATCATTGATGCCGATAA	-0.443	-0.189	0.104	-0.443	-0.145	-0.348	-0.71	-0.303	-0.266
CCTACTGGGCCACGAAAGGTCATAGATTCAGTGA	4.58	4.73	4.53	-0.0363	4.95	3.84	0.901	3.89	1.31
CGTCCAAGGTCAGAGAGGACAGTGAATGCCGAGT	4.12	4.57	5.67	2.6	3.68	3.67	2.08	5.85	2.85
CCTACTGGGCCAAAAAGCTCATTGATGCCGATAA	-0.842	-0.596	-0.419	-0.369	-0.638	-0.815	-0.619	-0.648	-0.487
CAAACTACGTCACCGGAAGGTCAAAGTCCGCATG	4.23	4.01	2.91	0.765	3.55	2.88	1.47	3.23	2.03
ACAGACAGGTGAGTTAAGGTAACTCAGCTGGACG	-0.0673	0.439	0.59	-0.352	0.374	4.35	1.8	-0.161	-0.547
ACAGACAGGTGAATGAAGGTAACTCAGCTGGACG	0.0507	0.439	0.784	-0.296	0.534	2.08	-0.448	-0.131	-0.781
ATCTCGAGGTAAAGATAGTTCAGTGAATGCAAAT	0.904	0.819	0.829	-0.272	0.518	1.5	-0.16	1.23	0.272
ATCTCTAGGTAAAAGTTTAGTGAATCCCGAGGAT	0.137	0.438	0.614	-0.116	0.318	0.379	0.343	0.124	0.554
CAAACTAGGTCAATGTCAAAGTCGGTTTGTGCCA	3.06	3.43	4.16	1.94	2.36	2.56	0.861	1.58	1.28
ATATGGAGGTTATCGGGTCATTCAGTTTGCGCAT	3.56	4.27	3.28	2.19	4.9	3.71	3	5.78	4.69
AGTCAAAGTTCAGGACGAGTTAACGTAAAGCACG	3.1	4.4	4.71	2.71	3.19	2.57	0.422	2.96	2.59
GCAACGAGGGCAAAGTTGATAGCATCTGTCGACG	0.991	1.89	1.57	2.62	1.81	1.19	-0.191	1.26	1.21
CCTACTGAGCCATTCAGAGGTCATTGATCATATG	4.08	3.93	2.95	1.66	4.41	3.21	1.58	3.96	3.71
AGAACGAGGGCACGCTAAGTTGATAGCAGAGTAG	1.19	2.2	2.4	1.74	1.49	1.97	0.0343	1.65	1.42
ACTATTAATTGAGACGAGGGCAACCGATAGGTTG	1.56	0.73	0.967	0.688	0.753	1.33	1.03	0.764	1.64
CGAACTAGGTCAGAACAGGTCAGTGAAGGATGAT	3.88	3.47	4.34	1.03	2.22	4.08	0.526	2.68	0.955
CTACTAAGGTGAACAAGGTCGTTGATTACTATTC	2.33	2.35	1.64	1.81	2.34	3.61	2.82	6.38	2.67
ACTATTAGTTGACTTAGGGCAACCGTTACGACGC	1.34	0.618	0.892	1.01	0.622	1.53	0.619	0.577	0.195
TCTATTAGTTCAAGGGCAACCGACGAGTCCGTTT	2.81	2.08	2.62	2.6	1.58	1.92	1.36	2.38	3.41
CCTAGTTGGTCAAGGTCGCACACGCTATAGGTAC	2.39	1.87	2.27	0.634	1.83	2.64	1.75	1.75	2.3
GCATATAAGTAATACAAGGTGAAAGTCCGATTGT	0.816	0.308	0.389	0.717	0.568	2.96	0.985	0.0691	-0.188
ATCGAAACGTCGAGGTGAGTATAGAGAAAGGGAA	-0.0564	0.238	0.317	-0.787	0.266	1.03	-0.0731	-0.325	-0.175
CCTACTGGGCCACGAAAGGTCATTCATTCAGTGA	4.77	4.77	4.33	0.665	5.17	3.8	0.995	4.43	2.83
